Records with an inconclusive call do not appear. Calls of active or inactive are those of the source. The call rests on the fitted dose curve; in most records, active means well fitted cell-killing curve with a large enough effect; inconclusive means small, poorly fitted or top-dose-only effect, or effect the other way; inactive means no such curve, though single readings can be large or run the other way.
Test system: C33A
Assay: Confirmatory qHTS for gynecologic anti-cancer compounds from libraries of approved drugs and bioactive compounds; further: nearly all actives have a fitted effect of over 55% in size
Conditions: gynecologic cancer cell panel viability, ATPlite luminescence, 48 h; series mostly up to 57.6 µM
Procedure, shortened: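 ATP-based luminescent viability (ATPlite) after 48 h drug treatment at 37 °C, 5% CO2, across 57.5 uM–0.977 nM in 1:3 steps. Cells seeded at 1,000 per well 16 h beforehand; IC50 values computed, HEK 293T as selectivity control.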
Potency means the concentration at half of the fitted maximal effect.

SMILES | Potency
CN1CCN(c2cccc(Nc3nc4c(-c5ccc(S(C)(=O)=O)cc5)cccn4n3)c2)CC1 | inactive
CCCCN(CCCC)C(=O)CN1C[C@H](c2ccc3c(c2)OCO3)[C@@H](C(=O)O)[C@@H]1c1ccc(OC)cc1 | inactive
O=c1cc(CN2CCOCC2)occ1OCCCCCSc1ccnc2cc(C(F)(F)F)ccc12 | inactive
CN(c1nccc(=O)[nH]1)C1CCN(c2nc3ccccc3n2Cc2ccc(F)cc2)CC1 | inactive
CCc1nc(C(N)=O)c(Nc2ccc(N3CCC(N4CCN(C)CC4)CC3)c(OC)c2)nc1NC1CCOCC1 | inactive
COc1c(C)c2c(c(O)c1C/C=C(\C)CCC(=O)OCCN1CCOCC1)C(=O)OC2 | 2.73 µM (active)
CN[C@@H](C)C(=O)N[C@H]1CN(C(=O)CC(C)C)CC[C@H]2CC[C@@H](C(=O)NC(c3ccccc3)c3ccccc3)N2C1=O | inactive
Cc1[nH]c2ccccc2c1CCNCc1ccc(/C=C/C(=O)NO)cc1 | 0.243 µM (active)
Cc1cc(Nc2cc(N3CCN(C)CC3)nc(/C=C/c3ccccc3)n2)n[nH]1 | 21.7 µM (active)
CCN(CC)CCNC(=O)c1c(C)[nH]c(/C=C2\C(=O)Nc3ccc(F)cc32)c1C | 22.4 µM (active)
CC(C)c1nn(-c2c(Cl)cccc2Cl)c2nc(Cc3ccc(OCCO)cc3)[nH]c(=O)c12 | 0.0968 µM (active)
CCc1cccc(CC)c1NC(=O)N1Cc2[nH]nc(NC(=O)c3ccc(N4CCN(C)CC4)cc3)c2C1 | inactive
Cc1cnc(Nc2ccc(CN3CCOCC3)cc2)nc1Nc1cccc(S(=O)(=O)NC(C)(C)C)c1 | 21.7 µM (active)
CC(=O)NCC(=O)N1C2CCC1c1cc(Nc3ncc(C(F)(F)F)c(NC4CCC4)n3)ccc12 (stereo unspecified) | inactive
CCCc1nn(C)c2c(=O)[nH]c(-c3cc(S(=O)(=O)N4CCN(C)CC4)ccc3OCC)nc12 | inactive
CN(Cc1cnc2nc(N)nc(N)c2n1)c1ccc(C(=O)N[C@@H](CCC(=O)O)C(=O)O)cc1 | inactive

SMILES | Potency
C[C@@]1(C(=O)Nc2ccc(F)nc2)CCCN1c1nc(Nc2cc(C3CC3)[nH]n2)c2cccn2n1 | inactive
Cc1ccc(C(=O)Nc2ccc(CN3CCN(C)CC3)c(C(F)(F)F)c2)cc1C#Cc1cnc2cccnn12 | 19.3 µM (active)
CC(=O)c1cnc2ccc(-c3cc(Cl)c(O)c(Cl)c3)nc2c1NC1CCC(CN(C)C)CC1 (stereo unspecified) | 1.4 µM (active)
C=CC(=O)Nc1cc2c(Nc3ccc(F)c(Cl)c3)ncnc2cc1OCCCN1CCOCC1 | 24.3 µM (active)
COc1cccc2c1C(=O)c1c(O)c3c(c(O)c1C2=O)C[C@@](O)(C(=O)CO)C[C@@H]3O[C@H]1C[C@H](N)[C@H](O[C@@H]2CCCCO2)[C@H](C)O1 | 2.43 µM (active)
COc1cc2c(NC3CCN(C(C)C)CC3)nc(C3CCCCC3)nc2cc1OCCCN1CCCC1 | 15.3 µM (active)
Cn1c(=O)c(-c2c(Cl)cccc2Cl)cc2cnc(Nc3cccc(C(=O)O)c3)nc21 | 5.44 µM (active)
COc1c(C)c2c(c(O)c1C/C=C(\C)CCC(=O)O)C(=O)OC2 | inactive
CC(Oc1cc(-n2cnc3ccc(CN4CCN(C)CC4)cc32)sc1C(N)=O)c1ccccc1C(F)(F)F (stereo unspecified) | 5.44 µM (active)
CCN(CC)CCCC(C)Nc1ccnc2cc(Cl)ccc12 (stereo unspecified) | inactive
OC[C@H]1O[C@@H](n2cnc3c(=S)nc[nH]c32)[C@H](O)[C@@H]1O | 10.9 µM (active)
O=C(O)C1(Cc2cccc(Nc3nccs3)n2)CCC(Oc2cccc(Cl)c2F)CC1 (stereo unspecified) | inactive
O=C(CCCCCCC(=O)Nc1ccccc1)NO | 3.43 µM (active)
CN(NC(=O)CC(=O)NN(C)C(=S)c1ccccc1)C(=S)c1ccccc1 | 0.0273 µM (active)
CNCc1ccc(-c2[nH]c3cc(F)cc4c3c2CCNC4=O)cc1 | inactive

From PubChem BioAssay AID1345085 (National Center for Advancing Translational Sciences (NCATS), 2018)
